Experimental data published in the supplement of paper PMC12282887.
± gives the standard deviation of the averaged measurements.

Assays:
Assay in all cases: promoter activity interaction Z-score (Lux/OD deviation from empty-vector control); higher = stronger promoter induction by the compound
[1] = tested on: E. coli BW25113 acrABp lux reporter
Summary of the method: (§1)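 E. coli BW25113 (wild type or marA, soxS or rob deletion) carrying low-copy luxCDABE promoter reporters grew in 40 µl LB Lennox in 384-well plates at 37°C. Each compound was tested at four 1:2 dilutions in biological duplicates. OD600 and luminescence were read every 30 min for 12 h. Areas were taken over 0–8 h (wild type) or 1–9 h (mutants), and wells below 10% of median growth area were removed. The score is the Z-transformed residual of growth-normalised luminescence fitted against the empty-vector control.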

[2] = tested on: E. coli BW25113 micFp lux reporter
Summary of the method: as §1

[3] = tested on: E. coli BW25113 ompFp lux reporter
Summary of the method: as §1

[4] = tested on: E. coli BW25113 robp lux reporter
Summary of the method: as §1

[5] = tested on: E. coli BW25113 soxSp lux reporter
Summary of the method: as §1

[6] = tested on: E. coli BW25113 tolCp lux reporter
Summary of the method: as §1

[7] = 8.6 µg/ml, genetic background: wild type
[8] = 8.6 µg/ml, genetic background: ΔmarA
[9] = 8.6 µg/ml, genetic background: Δrob
[10] = 8.6 µg/ml, genetic background: ΔsoxS
[11] = 17.1 µg/ml, genetic background: wild type
[12] = 17.1 µg/ml, genetic background: ΔmarA
[13] = 17.1 µg/ml, genetic background: Δrob
[14] = 17.1 µg/ml, genetic background: ΔsoxS
[15] = 34.3 µg/ml, genetic background: wild type
[16] = 34.3 µg/ml, genetic background: ΔmarA
[17] = 34.3 µg/ml, genetic background: Δrob
[18] = 34.3 µg/ml, genetic background: ΔsoxS
[19] = 68.6 µg/ml, genetic background: wild type
[20] = 68.6 µg/ml, genetic background: ΔmarA
[21] = 68.6 µg/ml, genetic background: Δrob
[22] = 68.6 µg/ml, genetic background: ΔsoxS

Which results are given for `Nc1ccc(C(=O)O)cc1` [4-Aminobenzoic acid]?
promoter activity interaction Z-score [1, 7]: -0.327 ± 0.11; promoter activity interaction Z-score [1, 8]: -0.528 ± 0.3; promoter activity interaction Z-score [1, 9]: 0.0646 ± 0.18; promoter activity interaction Z-score [1, 10]: 0.357 ± 0.28; promoter activity interaction Z-score [1, 11]: 0.051 ± 0.24; promoter activity interaction Z-score [1, 12]: -0.48 ± 0.058; promoter activity interaction Z-score [1, 13]: 0.185 ± 0.16; promoter activity interaction Z-score [1, 14]: 0.299 ± 0.26; promoter activity interaction Z-score [1, 15]: -0.112 ± 0.046; promoter activity interaction Z-score [1, 16]: -0.447 ± 1.1; promoter activity interaction Z-score [1, 17]: -0.379 ± 0.054; promoter activity interaction Z-score [1, 18]: 0.511 ± 1.2; promoter activity interaction Z-score [1, 19]: 0.119 ± 0.39; promoter activity interaction Z-score [1, 20]: 1.54 ± 0.67; promoter activity interaction Z-score [1, 21]: 1.31 ± 0.45; promoter activity interaction Z-score [1, 22]: 1.66 ± 1.3; promoter activity interaction Z-score [2, 7]: 0.00335 ± 0.11; promoter activity interaction Z-score [2, 8]: 0.0686 ± 0.11; promoter activity interaction Z-score [2, 9]: 0.0394 ± 0.14; promoter activity interaction Z-score [2, 10]: 0.675 ± 0.52; promoter activity interaction Z-score [2, 11]: 0.408 ± 0.1; promoter activity interaction Z-score [2, 12]: 0.209 ± 0.16; promoter activity interaction Z-score [2, 13]: 0.289 ± 0.15; promoter activity interaction Z-score [2, 14]: 0.578 ± 0.075; promoter activity interaction Z-score [2, 15]: 0.901 ± 0.57; promoter activity interaction Z-score [2, 16]: 0.213 ± 0.23; promoter activity interaction Z-score [2, 17]: 0.391 ± 0.17; promoter activity interaction Z-score [2, 18]: 1.38 ± 0.55; promoter activity interaction Z-score [2, 19]: 1.16 ± 0.52; promoter activity interaction Z-score [2, 20]: 0.44 ± 0.26; promoter activity interaction Z-score [2, 21]: 1.42 ± 0.091; promoter activity interaction Z-score [2, 22]: 1.7 ± 0.14; promoter activity interaction Z-score [3, 7]: -0.317 ± 0.4; promoter activity interaction Z-score [3, 8]: 0.283 ± 0.085; promoter activity interaction Z-score [3, 9]: 0.0614 ± 0.37; promoter activity interaction Z-score [3, 10]: 0.333 ± 0.36; promoter activity interaction Z-score [3, 11]: 0.0303 ± 0.3; promoter activity interaction Z-score [3, 12]: 0.284 ± 0.18; promoter activity interaction Z-score [3, 13]: 0.709 ± 0.41; promoter activity interaction Z-score [3, 14]: 0.198 ± 0.39; promoter activity interaction Z-score [3, 15]: -0.722 ± 0.31; promoter activity interaction Z-score [3, 16]: -0.0385 ± 0.32; promoter activity interaction Z-score [3, 17]: -1.06 ± 0.97; promoter activity interaction Z-score [3, 18]: 0.199 ± 1.1; promoter activity interaction Z-score [3, 19]: -0.481 ± 0.17; promoter activity interaction Z-score [3, 20]: 1.24 ± 0.08; promoter activity interaction Z-score [3, 21]: 1.09 ± 0.2; promoter activity interaction Z-score [3, 22]: 0.488 ± 0.83; promoter activity interaction Z-score [4, 7]: 0.134 ± 0.3; promoter activity interaction Z-score [4, 8]: 0.171 ± 0.2; promoter activity interaction Z-score [4, 9]: 0.341 ± 0.11; promoter activity interaction Z-score [4, 10]: 0.571 ± 0.73; promoter activity interaction Z-score [4, 11]: 0.745 ± 0.54; promoter activity interaction Z-score [4, 12]: 1.04 ± 0.39; promoter activity interaction Z-score [4, 13]: 0.56 ± 0.27; promoter activity interaction Z-score [4, 14]: 0.303 ± 0.42; promoter activity interaction Z-score [4, 15]: 0.118 ± 0.27; promoter activity interaction Z-score [4, 16]: 0.355 ± 0.34; promoter activity interaction Z-score [4, 17]: -0.251 ± 0.88; promoter activity interaction Z-score [4, 18]: -0.337 ± 0.84; promoter activity interaction Z-score [4, 19]: 0.598 ± 0.44; promoter activity interaction Z-score [4, 20]: 1.92 ± 1.2; promoter activity interaction Z-score [4, 21]: 2.53 ± 2.5; promoter activity interaction Z-score [4, 22]: 2.68 ± 1.7; promoter activity interaction Z-score [5, 7]: 0.154 ± 0.019; promoter activity interaction Z-score [5, 8]: 0.4615 ± 0.00081; promoter activity interaction Z-score [5, 9]: 0.443 ± 0.19; promoter activity interaction Z-score [5, 10]: 0.4 ± 0.53; promoter activity interaction Z-score [5, 11]: 0.18 ± 0.23; promoter activity interaction Z-score [5, 12]: 0.618 ± 0.11; promoter activity interaction Z-score [5, 13]: 0.555 ± 0.098; promoter activity interaction Z-score [5, 14]: 0.287 ± 0.083; promoter activity interaction Z-score [5, 15]: 0.259 ± 0.017; promoter activity interaction Z-score [5, 16]: 0.436 ± 0.14; promoter activity interaction Z-score [5, 17]: 0.48 ± 0.11; promoter activity interaction Z-score [5, 18]: 0.363 ± 0.93; promoter activity interaction Z-score [5, 19]: -0.597 ± 0.028; promoter activity interaction Z-score [5, 20]: 0.693 ± 0.26; promoter activity interaction Z-score [5, 21]: 0.532 ± 0.4; promoter activity interaction Z-score [5, 22]: -0.372 ± 0.24; promoter activity interaction Z-score [6, 7]: -0.592 ± 1.1; promoter activity interaction Z-score [6, 8]: 0.924 ± 0.68; promoter activity interaction Z-score [6, 9]: -0.26 ± 0.81; promoter activity interaction Z-score [6, 10]: 0.91 ± 0.25; promoter activity interaction Z-score [6, 11]: -0.356 ± 1; promoter activity interaction Z-score [6, 12]: 0.371 ± 2.1; promoter activity interaction Z-score [6, 13]: 0.781 ± 1.4; promoter activity interaction Z-score [6, 14]: -0.463 ± 0.096; promoter activity interaction Z-score [6, 15]: 0.348 ± 0.41; promoter activity interaction Z-score [6, 16]: 0.458 ± 1.9
